Experimental data: the supplement of paper PMC9948646

What follows are molecules tested on gramicidin D channels in DC22:1PC lipid vesicles (bilayer-modifying potency) (assay: initial Tl+ fluorescence quench rate relative to no-drug control (NormRate, gramicidin monomer-dimer shift) (ratio (fold of control)); higher = stronger bilayer-modifying effect (equilibrium shifted toward conducting dimers), active = 1.5 or more). Settings: 10 µM; lipid concentration 50 µM; temperature: 25 °C.
Experimental: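 Stopped-flow fluorescence quench assay: ANTS-loaded DC22:1PC large unilamellar vesicles doped with gramicidin D (1:2000), 50 µM lipid, equilibrated 10 min with 10 µM drug (0.1% DMSO), mixed with Tl+ quench buffer at 25°C. Initial quench rate (Tl+ influx) was fitted with a modified stretched exponential and normalised to the no-drug control rate (NormRate); duplicates from two independent LUV preparations (triplicates for 7 drugs).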

Initial Tl+ fluorescence quench rate, inactive:
CC(=O)NC[C@H]1CN(c2ccc(-c3ccc(CO)cc3)c(F)c2)C(=O)O1 1.22
COC(=O)c1ccc(F)cc1NS(=O)(=O)c1cccc(-c2cnn(Cc3ccccc3)c2)c1 1.25
CCCNC(=O)N1CCC2(CC1)CC(=O)c1cc(C)ccc1O2 1.15
O=C(NCc1ccco1)N1CCN(Cc2ccc(Cl)s2)CC1 1.03
CC(=O)Nc1ccc(NC(=O)c2cc(-c3cc(Cl)ccc3O)[nH]n2)cc1 1.06
CCCCc1ccc(NC(=O)Nc2ccc(O[C@H]3CCCC[C@@H]3N(C)c3ccccc3)c(F)c2)cc1 1.35
O=C(Nc1ccccc1-c1nc2c(C(=O)O)cccc2o1)c1ccccc1 1.34
CC(=O)N(CCN(C(=O)c1ccc(F)cc1)c1ccccc1)c1ccccc1 1.14
CCn1cnc2c(Nc3cc(F)cc(F)c3)nc(C#N)nc21 1.21
Cc1cc(NC(=O)c2ccc(Oc3ccc(Cl)cc3O)o2)no1 1.11
O=C(Nc1nnc(-c2ccc(Cl)s2)o1)c1ccc(Cl)s1 1.27
COc1cc(-c2cc(-c3ccc(S(C)(=O)=O)cc3)cnc2N)ccc1O 1.09
Cc1nn2c(=O)c3c([nH]c2c1-c1ccc(Cl)cc1)CCCC3 1.13
CCS(=O)(=O)N(Cc1ccco1)Cc1cc2ccc(C)cc2nc1O 1.26
CC(C)(C)OC(=O)N1CCN(c2nccc(-c3ccc(-c4ccc(Cl)cc4)s3)n2)CC1 1.28
Nc1ccc(C(=O)Nc2ccc(-c3nc4ccccc4o3)cc2)cc1 1.1
FC(F)(F)c1cc(NCCc2ccccc2)nc(-c2ccccn2)n1 1.31
Cc1nnc(NCc2cccc(Cl)c2)c2ccccc12 1.05
Cc1nnc(NC(=O)c2cn(-c3ccccc3)nc2-c2ccccc2C)o1 1.02
COc1cncc(-c2cncc(N3CCN(c4ccncc4)CC3)n2)c1 1.11
[H]/N=C(\N)N[C@H]1[C@@H](O)[C@@H](O)[C@H](O[C@H]2O[C@H](C)[C@](O)(C=O)[C@H]2O[C@H]2O[C@@H](CO)[C@@H](O)[C@@H](O)[C@@H]2NC)[C@@H](N/C(N)=N/[H])[C@H]1O 1.05
NC(=O)c1cc(Br)ccc1OCCOc1ccccc1 1.21
COc1cccc(-n2nnnc2S(=O)(=O)Cc2ccccc2)c1 1.07
N#CCN(CCCCN1CCN(c2ccc(F)cc2)CC1)C(=O)OCc1ccccc1 1.5
O=C(c1[nH]nc2c1CCCC2)N1CCN(Cc2ccc3c(c2)OCO3)CC1 1.03
CC(C)(C)c1cc(C(=O)N2CCN(c3nccnc3C#N)CC2)n(Cc2ccccc2)n1 1.21
CCc1ccc(S(=O)(=O)Nc2cc(CN3CCN(CCC(C)C)CC3)ccc2C)cc1 1.29

Initial Tl+ fluorescence quench rate, active:
COc1ccc(Oc2ccc([C@@H](C)N(C)c3ncc4c(N)nc(N)nc4n3)cc2)cc1 3.36
O=C(CCC1CCCCC1)Nc1cccc(-c2nnc(-c3ccco3)o2)c1 1.57
O=C1Nc2ccc(Br)cc2[C@]12NCCc1c2[nH]c2ccccc12 3.74
Cc1noc(C)c1C(=O)N1CCC[C@@H](c2[nH]c3c(C)cccc3c2-c2ccncc2)C1 1.73
CN(C)c1cc(NC(=O)Nc2ccccc2)c2ccccc2n1 1.74
Cc1cccc(-c2nc(Nc3ccncn3)c3sccc3n2)n1 1.81
O=C(Nc1ccccc1)c1ccc(-c2cc3ccncc3cc2OC2CCNCC2)s1 1.8
c1ccc(Oc2ccc(-c3cc(C4CCOCC4)[nH]n3)cc2)cc1 3.48
Cc1ccc(-c2cc(C(=O)Nc3cccnc3)c3cc(Br)ccc3n2)cc1 2.5
O=C(CN1CCOCC1)Nc1ccc2ncnc(Nc3ccc(OCc4cccc(F)c4)c(Cl)c3)c2c1 6.71
COc1cc(CN2CCC3(C=Cc4ccccc43)CC2)cc2c1OCO2 2.43
CC(=O)N1CCN(c2ccc(Oc3ccc(Cl)cc3O)cc2)CC1 1.51
Cc1cc2ccccc2n1CC(=O)N1C[C@@H](C(=O)N2CCCCC2)Oc2ccccc21 1.72
